Compound activity deposited in PubChem BioAssay by National Center for Advancing Translational Sciences (NCATS).
TDP-43 yeast inh: rescues yeast growth from TDP-43 toxicity; hit rate 1.8% among 410,000; Potency, µM (doses to about 46.1 µM), actives largely listed as activators; TDP-43 expressing yeast growth rescue, BacTiter-Glo, 24 h; note: nearly all actives have a fitted effect of over 50% in size
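Galactose-induced TDP-43 yeast, OD600=0.02, compound pinned; 24 hr, 30 deg C; BacTiter-Glo luminescence for growth. Inhibitors of TDP-43 toxicity read as activators.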
FUS yeast rescue: FUS proteinopathy suppression in yeast; S. cerevisiae FUS-expressing, growth rescue, OD600, 24 h; Potency, µM (doses to about 76.6 µM), hits mostly activators; hit rate 0.24% among 390,000; note: nearly all actives have a fitted effect of over 55% in size
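Yeast FUS proteinopathy model; galactose-induced FUS (2%), starting OD 0.005. Cpds in dilution series, 24hr, 30C, 99% humidity. Abs 600 nm growth. Pos ctrl CP55940 (top 92uM final); neg ctrl DMSO.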
aSyn yeast inh: rescues yeast growth from alpha-synuclein toxicity. AID 652106. Potency, µM (highest dose often 46.1 µM), hits mostly activators. hit rate 0.14% among 370,000. Yeast expressing alpha-synuclein, growth rescue, BacTiter-Glo, 24 h; note: nearly all actives have a fitted effect of over 65% in size
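Rescue of yeast growth: cells expressing toxic alpha-synuclein, induced in galactose at OD600 0.02, incubated with compound 24 h at 30 C. ATP luminescence quantified growth; inhibitors of toxicity appear as activators.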
ERG Ets-DNA blk: ERG Ets/DNA interaction inhibition | P11308 | fluorescence polarization, His-ERG Ets domain / labelled DNA | Potency, µM (highest dose often 76.9 µM), most hits filed as inhibitors | hit rate 0.028% among 370,000 | AID 624246; active = well fitted inhibition curve with a large enough effect in the polarisation, with a control signal flat; inconclusive = small, poorly fitted or top-dose-only effect, or effect the other way, or a change in a side signal; inactive = no such curve, though single readings can be large or run the other way; the % refers to the polarisation;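 note: polarization taken with two DNA probes labelled with fluorescein and Texas red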
Target sequence (P11308 whole entry, looked up, the tested form may be a part): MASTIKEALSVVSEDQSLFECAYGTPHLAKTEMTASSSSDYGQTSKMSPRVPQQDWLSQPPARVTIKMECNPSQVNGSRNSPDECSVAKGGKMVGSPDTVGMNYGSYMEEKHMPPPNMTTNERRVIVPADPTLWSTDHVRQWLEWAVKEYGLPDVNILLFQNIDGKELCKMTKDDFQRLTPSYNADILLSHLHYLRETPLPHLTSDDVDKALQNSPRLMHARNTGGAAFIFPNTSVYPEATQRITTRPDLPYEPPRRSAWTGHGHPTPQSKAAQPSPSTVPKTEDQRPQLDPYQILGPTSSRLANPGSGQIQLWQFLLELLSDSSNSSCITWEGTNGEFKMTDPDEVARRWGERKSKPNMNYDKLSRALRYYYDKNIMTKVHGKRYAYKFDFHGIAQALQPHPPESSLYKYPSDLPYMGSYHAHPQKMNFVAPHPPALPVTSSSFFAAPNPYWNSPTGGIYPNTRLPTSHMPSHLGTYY
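His-tagged ERG Ets domain (1 uM in the protein solution; 300mM KCl, 50mM Tris-HCl, 1mM EDTA, 1mM DTT, pH 7.5) received compound, then a probe mix of 5 nM fluorescein-DNA and 100nM Texas-615-DNA. Fluorescence polarization was read for both dyes.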
Abeta yeast res: compounds reversing amyloid beta toxicity in yeast | yeast expressing A-beta42, growth rescue, OD600, 48 h; response scale: 0% DMSO, 100% iron-clioquinol control | Potency, µM (highest dose often 46.1 µM), hits mostly activators | hit rate 0.063% among 410,000; note: nearly all actives have a fitted effect of over 55% in size
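Yeast A-beta toxicity model in growth medium with pinned compounds, 48 h at 30 C; growth read as absorbance at 600 nm. Normalized to FeCl3/clioquinol equimolar mix (positive) and DMSO (negative).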
Mito fusion act: inhibitors of mitochondrial division or activators of mitochondrial fusion. hit rate 0.23% among 320,000. S. cerevisiae fusion-defective mutant growth rescue, CellTiterGlo 48 h. Potency, µM (top dose mostly 46.1 µM), actives largely listed as activators; note: nearly all actives have a fitted effect of over 45% in size
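S. cerevisiae fusion-defective temperature-sensitive mutants (e.g. fzo1-1, mgm1-5) grown 48 h at 37C in YPEG (ethanol/glycerol non-fermentable) medium with 23 nl compound per well; growth rescue read as CellTiterGlo luminescence.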
Of the large screens only hits and unclear results are named; the others gave an inactive call. Hits are enriched below; roughly 2.2% of the tested compounds scored in any of these assays. Unless noted, calls come from the whole dose curve; as a rule, active = well fitted curve in the direction sought with a large enough effect; inconclusive = small, poorly fitted or top-dose-only effect, or another doubt; inactive = no such curve, though single readings can be large; an effect the other way counts as inactive or inconclusive.

COc1ccccc1CNc1ncnc2c1cnn2-c1ccccc1	TDP-43 yeast inh 16µM
COc1ccccc1C1CC(c2c(-c3ccccc3)c3cc(Cl)ccc3[nH]c2=O)=NN1S(C)(=O)=O (configuration not stated)	FUS yeast rescue inconclusive
Cc1nn(-c2nc(-c3ccc(F)cc3)cc(C(F)(F)F)n2)c(C)c1Cl	TDP-43 yeast inh inconclusive (no result: aSyn yeast inh, Mito fusion act)
Cc1cc(C)c(C#N)c(Sc2nc(C)c([N+](=O)[O-])c(C)c2C#N)n1	TDP-43 yeast inh 20µM (no result: ERG Ets-DNA blk, Mito fusion act)
Cc1nnc(SCC(=O)NCc2ccc3c(c2)OCO3)s1	none
CCCCCc1cc(O)c2c(C)cc(=O)oc2c1	TDP-43 yeast inh 3.2µM
COc1ccc(CC(=O)Nc2cc(-c3cn4cccnc4n3)ccc2OC)cc1	none (no result: aSyn yeast inh, Mito fusion act)
COc1ccc(-c2nc3ccccc3n2Cc2ccc(C(C)C)cc2)cc1	TDP-43 yeast inh 22µM (no result: Mito fusion act)
N#Cc1cc2c(=O)n3ccccc3nc2n(-c2nnc(SCc3ccc(F)cc3)s2)c1=O	none (no result: aSyn yeast inh, Mito fusion act)
COC(=O)c1sc(-c2ccccc2)cc1NC(=O)Nc1ccc(F)cc1	none (no result: aSyn yeast inh, Mito fusion act)
N/C(=N\OC(=O)c1ccc(Cl)c([N+](=O)[O-])c1)c1ccccc1	TDP-43 yeast inh 12.6µM
Cc1ccc(-c2n[nH]c3c2C(c2ccc(C(C)(C)C)cc2)NC3=O)cc1 (configuration not stated)	none (no result: aSyn yeast inh, Mito fusion act)
Cc1ccc2c(C)c(C(=O)N(C)C(C)c3ccon3)oc2c1C (configuration not stated)	TDP-43 yeast inh inconclusive, aSyn yeast inh inconclusive, ERG Ets-DNA blk 32µM
O=C1C(Cl)=C(Nc2ccccc2O)C(=O)N1c1ccccc1	TDP-43 yeast inh 35µM
COc1cc2oc3ccc(C#Cc4ccccn4)cc3c(=O)c2cc1OC	aSyn yeast inh 13µM (no result: Mito fusion act)
Cc1nc2c(-c3ccc(F)cc3)c(C)nn2c(C)c1CCC(=O)NCc1cccc(Cl)c1	none (no result: aSyn yeast inh, Mito fusion act)
CCc1ccc(CNC(=O)c2cc3c(C)nc4ccccc4c3o2)cc1	TDP-43 yeast inh 20µM, FUS yeast rescue inconclusive
COC(=O)c1ccc(COc2ccc(F)cc2)o1	none
CCC[C@@H](/C=C/C(=O)OC(C)(C)C)Sc1ccc(OC)cc1	none (no result: TDP-43 yeast inh, aSyn yeast inh, ERG Ets-DNA blk, Abeta yeast res, Mito fusion act)
C[C@@]12CCC=C[C@H]1[C@H](c1ccccc1Br)N(Cc1ccccc1)C2=O	TDP-43 yeast inh 35µM, FUS yeast rescue inconclusive (no result: Mito fusion act)
O=C(CSc1nc2ccc(Nc3nc(N4CCCC4)nc(N4CCCC4)n3)cc2s1)NCc1ccco1	TDP-43 yeast inh 20µM
Cc1ccc(N/C(C(Cl)=C(Cl)Cl)=C(/Cl)[N+](=O)[O-])c(C)c1	TDP-43 yeast inh 13µM (no result: Mito fusion act)
Cc1ccsc1/C=N/NC(=O)CSCc1ccc(Cl)cc1	TDP-43 yeast inh 14.1µM, aSyn yeast inh inconclusive
CCOC(=O)c1sc2nc(OCc3cccnc3)cc(C)c2c1N	TDP-43 yeast inh inconclusive (no result: ERG Ets-DNA blk, Mito fusion act)
CC(=O)Nc1ccc(-c2ccnc3c2CC(C(=O)Nc2cccc(N(C)C)c2)O3)cc1 (configuration not stated)	FUS yeast rescue inconclusive (no result: ERG Ets-DNA blk, Mito fusion act)
C[C@H]1CN([C@@H](C)CO)S(=O)(=O)c2ccc(/C=C/c3ccccc3)cc2O[C@H]1CN(C)C(=O)NC1CCCCC1	FUS yeast rescue 11µM (no result: ERG Ets-DNA blk, Mito fusion act)
CCOc1ccc(NC(=O)CC2C(=O)N(c3ccc(OC)cc3)C(=O)N2CCC2=CCCCC2)cc1 (configuration not stated)	none (no result: aSyn yeast inh, Mito fusion act)
CCN1CCN(C(=O)/C=C/c2c(F)cccc2Cl)CC1	none (no result: FUS yeast rescue)
Cc1nc(NC(=S)Nc2ccccc2)sc1C	TDP-43 yeast inh inconclusive, Abeta yeast res 11µM
N.N.N.N.N.N.N.N.N.N.N.N.N.N.O.O.[Ru+4].[Ru+5].[Ru+5]	none (no result: TDP-43 yeast inh, FUS yeast rescue, ERG Ets-DNA blk, Abeta yeast res)
CC(=O)c1sc2nc(C)c3c(c2c1N)CCCC3	TDP-43 yeast inh 13µM, aSyn yeast inh 18µM
COc1ccc(S(=O)(=O)Nc2cc3c4c(c2)CCN4C(=O)CC3)cc1	none
Oc1ccc(COC2CCCC2)c2cccnc12	none (no result: TDP-43 yeast inh, FUS yeast rescue, aSyn yeast inh, ERG Ets-DNA blk, Abeta yeast res)
CC(C)NC(=O)Cn1ccc2cc(S(=O)(=O)N3CCCCCC3)ccc21	none (no result: aSyn yeast inh, Mito fusion act)
